Most compounds without a hit are left out; they make up all but 3% or so of the library.
TRAIL sens C8: viability loss with TRAIL in NB7+C8 cells, primary screen, TRAIL sensitizer project, cell-based, ATPlite luminescence; actives 1% (n = 360,000); AID 624354, 2012; inhibition (viability loss, TRAIL sensitization), % at 10 µM;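 active = compounds causing at least 50% loss of cell viability in the single-dose screen, relative to plate controls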
PPC-1+TRAIL kill: compounds killing PPC-1 cancer cells with TRAIL present, primary screen, TRAIL potentiator project, ATPLite luminescence, uHTS. PPC-1 cells + TRAIL, ATPLite viability luminescence. cell killing (% activity), % at 4 µM or 5 µM. actives 0.41% (n = 220,000);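 active = cell killing above 50% in the first pass at 4 µM, then a duplicate retest at 5 µM averaging 50% or more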
SENP8 block-1: human SENP8 protease inhibitors, primary screen, biochemical, fluorescence, Nedd8 protein substrate, uHTS; Sentrin-specific protease 8 (Homo sapiens), Q96LD8; recombinant SENP8; inhibition, % at 20 µM; actives 0.64% (n = 360,000); AID 602440, 2012; in the data active = inhibition mostly above about 40%, no sharp cut-off; inactive = mostly below about 27%
Target sequence (Q96LD8 whole entry, looked up): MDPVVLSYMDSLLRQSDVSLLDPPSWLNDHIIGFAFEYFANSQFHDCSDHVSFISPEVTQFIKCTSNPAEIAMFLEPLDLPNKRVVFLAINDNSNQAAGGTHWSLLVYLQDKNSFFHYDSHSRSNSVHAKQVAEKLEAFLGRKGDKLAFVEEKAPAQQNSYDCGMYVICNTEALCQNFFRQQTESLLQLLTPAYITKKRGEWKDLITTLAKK
SENP8 block-2: SENP8 protease inhibitors, primary screen, biochemical, luminescence. purified SENP8, Z-RLRGG-aminoluciferin cleavage. inhibition, % at 10 µM. actives 1.2% (n = 330,000). AID 2540, 2010; in the data active = inhibition above about 50%
SENP6 block: SENP6 protease inhibitors, primary screen, biochemical, luminescence, uHTS | actives 1.8% (n = 330,000) | AID 2599, 2010 | inhibition, % at 10 µM | Sentrin-specific protease 6 (Homo sapiens), Q9GZR1 | Recombinant SENP6 catalytic domain, aminoluciferin luminescence;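 active = inhibition above about 50% at the single tested dose, limit read from the data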
SENP7 inh: SENP7 protease inhibitors, primary screen, biochemical, luminescence, uHTS. Sentrin-specific protease 7 (Homo sapiens), Q9BQF6. recombinant SENP7, Z-RLRGG-aminoluciferin luminescence, 40 min. inhibition, % at 5 µM. actives 1.5% (n = 330,000);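 active = inhibition above about 50% at the single test dose, limit read from the data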
Target sequence (Q9BQF6 706-1050 limits assumed): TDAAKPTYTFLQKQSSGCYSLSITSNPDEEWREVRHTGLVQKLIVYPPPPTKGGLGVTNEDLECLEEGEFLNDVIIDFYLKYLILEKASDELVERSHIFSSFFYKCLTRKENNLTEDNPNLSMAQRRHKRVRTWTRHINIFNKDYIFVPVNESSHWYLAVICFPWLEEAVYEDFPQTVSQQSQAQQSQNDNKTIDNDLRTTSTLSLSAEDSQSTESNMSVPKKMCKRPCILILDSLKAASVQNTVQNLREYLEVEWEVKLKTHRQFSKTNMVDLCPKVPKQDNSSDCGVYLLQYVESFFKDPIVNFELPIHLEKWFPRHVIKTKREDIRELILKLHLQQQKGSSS
SENP8 conf: human SENP8 protease inhibitors, confirmation, biochemical, Nedd8 protein substrate, single concentration. shares compounds with SENP8 block-1. purified SENP8, Nedd8-AMC/pro-Nedd8 cleavage fluorescence, 30 min. inhibition, % at 25 µM. actives 15% (n = 1,400). AID 624319, 2012; in the data active = inhibition mostly above about 39%, no sharp cut-off; inactive = mostly below about 34%
Numbers stand for hits; 0 = inactive; - = no result given.

SMILES	TRAIL sens C8	PPC-1+TRAIL kill	SENP8 block-1	SENP8 block-2	SENP6 block	SENP7 inh	SENP8 conf
CC(NC(=O)C1CCN(C(=O)Nc2ccccc2)CC1)c1ccccc1Cl (stereo unspecified)	0	-	0	0	0	0	-
Cc1ccc(S(=O)(=O)Oc2ccccc2/C=N/N=C(N)N)cc1	0	0	0	0	0	0	-
COc1ccc(O)c(C(c2c(C)[nH][nH]c2=O)c2c(C)[nH][nH]c2=O)c1	0	0	75.7	0	0	0	47.2
CN=Cc1sc2ccccc2c1O	0	0	0	0	0	0	-
O=C(Nc1ccccc1F)c1ccc(CNS(=O)(=O)c2cccc(C(F)(F)F)c2)cc1	0	0	47.5	0	0	0	0
O=[N+]([O-])c1ccc(CNc2ccc(Cl)cc2)s1	0	-	41.8	0	0	0	0
Cc1cc(Nc2ccccc2)c2c([N+](=O)[O-])cc(C)c(C)c2n1	0	0	45.2	0	0	0	0
COc1ccc(NC(=O)CN(C)C(=O)CSCC(=O)Nc2ccc(C)cc2)cc1	0	-	53.1	0	0	0	0
CCOc1cc(C(c2c(C)[nH][nH]c2=O)c2c(C)[nH][nH]c2=O)ccc1O	0	0	46.9	0	0	0	52.7
Nc1ccc2nc(-c3cccnc3)[nH]c2c1	0	0	0	0	0	0	-
CCN1CCN(c2ccc([N+](=O)[O-])c(Sc3nc4ccccc4[nH]3)c2)CC1	0	0	41.3	0	0	0	0
COc1ccc(NCc2ccc([N+](=O)[O-])s2)c(OC)c1	0	0	57.2	-	-	-	78.4
CC(=O)NS(=O)(=O)c1ccc(Nc2ccc([N+](=O)[O-])c3nonc23)cc1	0	0	24.3	0	0	0	0
Nc1nc(N)nc(C2C=CCCC2)n1 (stereo unspecified)	0	-	0	-	-	-	-
CCOC(=O)C1=CCN(S(=O)(=O)c2ccccc2Cl)C1c1cccc(Cl)c1 (stereo unspecified)	0	-	0	-	-	-	-
O=C(O)CCNc1ccc(NCCC(=O)O)c2c1C(=O)c1ccccc1C2=O	0	-	0	0	0	0	-
COc1ccc([N+](=O)[O-])cc1NC(=S)NC(=O)C(C)(C)C	0	0	40.0	0	0	0	0
c1ccc(-c2cc(-c3cc(-c4ccccc4)on3)no2)cc1	0	-	0	-	-	-	-
CC(=O)Nc1nc2ccc(NC(=O)c3ccco3)cc2s1	0	0	0	0	0	0	-
O=C(Nc1nnc(C2CC2)s1)c1cncc(Br)c1	0	-	0	0	0	0	-
CC(C)CC(=O)NC(=S)Nc1ccccc1N1CCCC1	0	0	59.0	0	0	0	0
C=CCn1ccc(=NC=C(C#N)C#N)c2ccccc21	0	0	45.0	0	0	0	0
COc1ccccc1-c1csc(Nc2ccc(Oc3ccccc3)cc2)n1	0	-	0	-	-	-	-
O=C(O)CSCC(=O)Nc1ccc(Cl)cc1C(F)(F)F	0	0	0	0	0	0	-
CCC(C)Nc1nc(N)c([N+](=O)[O-])c(Nc2cc(OC)ccc2OC)n1 (stereo unspecified)	0	0	45.2	0	0	0	0
SMILES	TRAIL sens C8	PPC-1+TRAIL kill	SENP8 block-1	SENP8 block-2	SENP6 block	SENP7 inh	SENP8 conf
CNC(=O)CSc1nnc(NC(=O)C2CC(=O)N(c3ccccc3OC)C2)s1 (stereo unspecified)	0	-	0	0	0	0	-
CC1=NN(c2ccc(C(F)(F)F)cn2)C(=O)C1	0	0	75.1	0	0	0	58.0
COc1ccc(CCNC(=O)Nc2ccc3c(c2)c(=O)n(C)n3CC=C(C)C)cc1OC	0	-	0	-	-	-	-
Cc1ccc(NC(=O)C(=O)Nc2ccc(C)cn2)nc1	0	0	0	0	0	0	-
CC1CC(=O)N(c2ccc(NCCc3ccc(O)cc3)c([N+](=O)[O-])c2)C1=O (stereo unspecified)	0	0	42.4	0	0	0	0
Nc1ncc([N+](=O)[O-])c(Oc2ccccc2F)n1	0	0	49.0	0	0	0	0
COC(=O)c1c(SCC(=O)Nc2ccc(C)c(C)c2)nc(=O)[nH]c1C	0	0	43.9	0	0	0	0
COc1cccc(-c2cc(C(=O)Nc3cc(OC)c(OC)c(OC)c3)no2)c1	0	0	0	0	0	0	-
COc1cc(NCCCNC(C)C)c2nccc(C)c2c1	0	-	65	-	-	-	48
COc1ccc(C)cc1N=Nc1ccc(O)c2ncccc12	0	0	0	-	-	-	-
O=C(Nc1ccc2c(c1)OCO2)C1Cc2c(-c3ccc(Cl)cc3)ccnc2O1 (stereo unspecified)	0	-	0	-	-	-	-
CC1CCC(=NNc2ccc(C(F)(F)F)cc2[N+](=O)[O-])CC1 (stereo unspecified)	0	0	43.0	0	0	0	0
COc1cccc(NC(=O)CSc2nc3c(c(-c4ccco4)c2C#N)CCCC3)c1	0	0	0	0	0	0	-
Cc1cc(C)nc(N2N=C(C(C)(C)C)CC2=O)n1	0	0	63.4	0	0	0	75.5
NNc1nnc2c3cc(F)ccc3n(CCc3ccccc3)c2n1	0	-	51.6	0	0	0	0
CCCCOc1ccc(/C=N/NC(=S)Nc2cccc(C)c2C)cc1	0	0	40.0	0	0	0	0
COCCCNC(=O)Cc1ccc(S(=O)(=O)N2CCOCC2)s1	0	-	0	0	0	0	-
Cc1cc(C)c(NC(=O)c2ccc(CN3CCc4ccccc4C3)cc2)c(C)c1	0	0	45.0	0	0	0	0
CC1c2ccccc2-c2ccccc2N1C (stereo unspecified)	0	-	0	-	-	-	-
Cc1ccc(S(=O)(=O)N(CC(=O)Nc2ccc(Cl)c([N+](=O)[O-])c2)C2CCCCC2)cc1	0	0	45.0	0	0	0	0
CCn1c(SCC(=O)N2CCN(c3ccccc3)CC2)nc2c([nH]c3ccccc32)c1=O	0	-	0	0	0	0	-

Compound activity: PubChem BioAssay, Sanford-Burnham Center for Chemical Genomics
